Screening data: PubChem BioAssay, several laboratories
Most compounds without a hit are left out; they make up all but 22% or so of the library.
E-sel TNF inh: E-selectin induction blockers in HUVEC – imaging, immunofluorescence, high content, primary screen. HUVEC TNFa-induced E-selectin immunofluorescence. inhibition, % at 2 µM. 120,000 tested, 0.71% active;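 active means inhibition above the batch mean plus 3 SD, and confirmed as a hit on visual image review, cut at about 43% in these data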
CYP2C9 activ: human CYP2C9 activators, primary screen, biochemical, luminescence. Cytochrome P450 2C9 (Homo sapiens), P11712. recombinant CYP2C9, luciferin-H conversion; hits give high values; factor 1 = untreated enzyme, 0 = blocked. activation factor at 5 µM. 96,000 tested, 1.4% active. AID 1024, 2008;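 active means activation factor of 2 or more for CYP2C9 at a 5 µM dose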
CYP2C9 inh: blockers of cytochrome P450 2C9 activity – biochemical, luminescence, ADME assay, primary screen; P11712; CYP2C9 Supersomes, luciferin-H conversion; inhibition, % at 5 µM; 96,000 tested, 20% active;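 active means blocking of liver enzyme CYP2C9 beyond about 50% at 5 µM, limit read from the data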
CYP2C19 inhib: blockers of cytochrome P450 2C19 activity – biochemical, luminescence, ADME assay, primary screen; AID 778, 2007; 96,000 tested, 21% active; P33261; CYP2C19 Supersomes, luciferin-H EGE luminescence, 30 min; inhibition, % at 5 µM;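 active means CYP2C19 inhibition above a set limit at 5 µM in the primary screen, cut at about 50% in these data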
Target sequence (P33261 whole entry, looked up): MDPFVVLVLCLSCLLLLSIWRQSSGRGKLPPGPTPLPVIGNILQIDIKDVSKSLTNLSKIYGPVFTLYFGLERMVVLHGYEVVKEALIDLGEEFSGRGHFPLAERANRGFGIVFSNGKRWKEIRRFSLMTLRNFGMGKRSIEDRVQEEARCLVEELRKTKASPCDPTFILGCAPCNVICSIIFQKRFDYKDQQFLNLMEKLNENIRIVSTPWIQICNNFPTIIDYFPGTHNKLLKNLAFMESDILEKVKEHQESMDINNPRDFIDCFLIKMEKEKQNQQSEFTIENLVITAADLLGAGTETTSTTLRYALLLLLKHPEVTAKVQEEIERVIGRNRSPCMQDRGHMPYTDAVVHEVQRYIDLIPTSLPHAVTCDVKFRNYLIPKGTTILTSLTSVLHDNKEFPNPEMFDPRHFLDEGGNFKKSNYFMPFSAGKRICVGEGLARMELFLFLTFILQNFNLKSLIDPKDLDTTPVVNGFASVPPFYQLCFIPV
CYP2C19 activ: human CYP2C19 activators, primary screen, biochemical, luminescence; Cytochrome P450 2C19 (Homo sapiens), P33261; recombinant CYP2C19, luciferin-H EGE luminescence; hits give high values; 0 = fully inhibited enzyme, 1 = untreated enzyme; activation factor at 5 µM; 96,000 tested, under 10 active; AID 1025, 2008;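 active means activation factor of at least 2 at 5 µM in the primary screen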
cytoskel mod: modifiers of F-actin cytoskeleton organization, primary screen, imaging, HUVEC, phalloidin staining, high-content imaging | 91,000 tested, 0.18% active | HUVEC TNFa F-actin phalloidin imaging | inhibition, % at 2 µM | AID 836, 2007;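 active means inhibition above the batch mean plus 3 SD and confirmed as a hit by visual image inspection, cut at about 30% in these data, passing the limit was not always enough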
Numbers stand for hits.

For O=S(=O)(Nc1cccnc1)c1cccs1 the results were E-sel TNF inh inactive, CYP2C9 activ inactive, CYP2C9 inh inactive, CYP2C19 inhib inactive, CYP2C19 activ inactive and cytoskel mod inactive.
For COC(=O)c1ccccc1OCCOc1ccccc1C(=O)OC the results were E-sel TNF inh inactive, CYP2C9 activ inactive, CYP2C9 inh inactive, CYP2C19 inhib 62, CYP2C19 activ inactive and cytoskel mod inactive.
Screening CCNC(=S)N1CCN(c2ccc([N+](=O)[O-])cc2)CC1 returned E-sel TNF inh inactive, CYP2C9 activ inactive, CYP2C9 inh inactive, CYP2C19 inhib inactive, CYP2C19 activ inactive and cytoskel mod inactive.
`Cc1ccccc1CSc1nnc(C)c(=O)[nH]1` gave CYP2C9 activ inactive, CYP2C9 inh 63, CYP2C19 inhib inactive, CYP2C19 activ inactive and cytoskel mod inactive.
Cn1cc(/C(Cc2ccccc2)=N\O)c2ccccc21 was read as E-sel TNF inh inactive, CYP2C9 activ inactive, CYP2C9 inh inactive, CYP2C19 inhib 58.6 and CYP2C19 activ inactive.
Screening Cc1ccccc1SCc1noc(C(=O)NC(C)C)c1C(=O)O returned E-sel TNF inh inactive, CYP2C9 activ inactive, CYP2C9 inh inactive, CYP2C19 inhib inactive, CYP2C19 activ inactive and cytoskel mod inactive.
For CCOc1ccc(S(=O)(=O)Nc2nc3ccccc3nc2N2CCN(C)CC2)cc1 the results were E-sel TNF inh inactive, CYP2C9 activ inactive, CYP2C9 inh 56, CYP2C19 inhib inactive, CYP2C19 activ inactive and cytoskel mod inactive.
CNc1ccc(OC(F)F)cc1C(=O)c1ccccc1 was read as CYP2C9 activ inactive, CYP2C9 inh inactive, CYP2C19 inhib inactive and CYP2C19 activ inactive.
`Cc1c(C(=O)NC(C)C)sc2ncn(CC(=O)N3CCC(C)CC3)c(=O)c12` gave E-sel TNF inh inactive, CYP2C9 activ inactive, CYP2C9 inh 63, CYP2C19 inhib inactive, CYP2C19 activ inactive and cytoskel mod inactive.
For Cc1cc(NS(=O)(=O)c2ccc(Nc3nc(-c4sc(NC(=O)c5ccccc5)nc4C)cs3)cc2)no1 the results were E-sel TNF inh inactive, CYP2C9 activ inactive, CYP2C9 inh 75.0, CYP2C19 inhib inactive and CYP2C19 activ inactive.
For O=C(Nc1cccc(C(=O)O)c1)/C(=C\c1ccccc1)NC(=O)c1ccccc1Cl the results were E-sel TNF inh inactive, CYP2C9 activ inactive, CYP2C9 inh inactive, CYP2C19 inhib inactive, CYP2C19 activ inactive and cytoskel mod inactive.
`CC(C)CC(=O)NC(NC(=S)Nc1ccccc1)C(Cl)(Cl)Cl` (stereo not drawn) gave E-sel TNF inh inactive.
`CCc1ccc2[nH]c(=O)c(CN(Cc3ccc4c(c3)OCO4)Cc3nnnn3C3CCCC3)cc2c1` gave E-sel TNF inh inactive, CYP2C9 activ inactive, CYP2C9 inh 60, CYP2C19 inhib inactive, CYP2C19 activ inactive and cytoskel mod inactive.
`O=c1c2ccccc2sn1-c1ccc(S(=O)(=O)N2CCCCC2)cc1` gave E-sel TNF inh inactive and cytoskel mod inactive.
O=C1CCC(C(=O)Nc2cccc(C(F)(F)F)c2)N1 (stereo not drawn) was read as CYP2C9 activ inactive, CYP2C9 inh inactive, CYP2C19 inhib inactive, CYP2C19 activ inactive and cytoskel mod inactive.
For N#Cc1c(SCC(N)=O)nc(-c2ccccc2)c2c1CCCC2 the results were E-sel TNF inh inactive, CYP2C9 activ inactive, CYP2C9 inh inactive, CYP2C19 inhib inactive, CYP2C19 activ inactive and cytoskel mod inactive.
`COc1ccc(-n2c(COc3ccccc3)nnc2SCC(N)=O)cc1` gave E-sel TNF inh 81, CYP2C9 activ inactive, CYP2C9 inh inactive, CYP2C19 inhib 63, CYP2C19 activ inactive and cytoskel mod inactive.
`COC(=O)c1ccc(CSc2nnc3ccccn23)o1` gave E-sel TNF inh inactive, CYP2C9 activ inactive, CYP2C9 inh inactive, CYP2C19 inhib 52, CYP2C19 activ inactive and cytoskel mod inactive.
CCn1cc(C(=O)NCc2ccccc2)c(=O)c2cc(F)c(N3CCN(C(=O)c4ccco4)CC3)cc21 was read as E-sel TNF inh inactive, CYP2C9 activ inactive, CYP2C9 inh 64, CYP2C19 inhib 53, CYP2C19 activ inactive and cytoskel mod inactive.
`Cc1cccc(-n2ncc(C#N)c2N)c1` gave E-sel TNF inh inactive, CYP2C9 activ inactive, CYP2C9 inh inactive, CYP2C19 inhib inactive, CYP2C19 activ inactive and cytoskel mod inactive.
O=C(c1ccc([N+](=O)[O-])cc1)N(Cc1ccc(Cl)cc1)N1C(=O)CCCC1=O was read as E-sel TNF inh inactive, CYP2C9 activ inactive, CYP2C9 inh inactive, CYP2C19 inhib 50.6, CYP2C19 activ inactive and cytoskel mod inactive.
Screening CCOC(=O)c1[nH]c(Cc2[nH]c(C(=O)OCC)c(C)c2CCC(=O)OC)c(CCC(=O)OC)c1C returned E-sel TNF inh inactive, CYP2C9 activ inactive, CYP2C9 inh 72, CYP2C19 inhib 58, CYP2C19 activ inactive and cytoskel mod inactive.
Screening O=C(O)c1cc(Cl)c2ccccc2c1O returned E-sel TNF inh inactive, CYP2C9 activ inactive, CYP2C9 inh 79.2, CYP2C19 inhib inactive, CYP2C19 activ inactive and cytoskel mod inactive.
Screening CCn1cc(CNC(=O)c2cc(-c3ccccc3OC)nc3ccccc23)c(C)n1 returned E-sel TNF inh inactive, CYP2C9 activ inactive, CYP2C9 inh inactive, CYP2C19 inhib inactive, CYP2C19 activ inactive and cytoskel mod inactive.
`CCCCS(=O)(=O)CC(COc1ccccc1)OC(=O)c1ccccc1` (stereo not drawn) gave E-sel TNF inh inactive, CYP2C9 activ inactive, CYP2C9 inh inactive, CYP2C19 inhib inactive, CYP2C19 activ inactive and cytoskel mod inactive.
`Cc1c(C(=O)OCC2CCCO2)[nH]c2c1C(=O)CC(c1ccc(N(C)C)cc1)C2` (stereo not drawn) gave E-sel TNF inh inactive, CYP2C9 activ inactive, CYP2C9 inh 92, CYP2C19 inhib inactive and CYP2C19 activ inactive.
Cc1cc(C)nc(-n2nc(C)cc2NC(=O)CN2CCc3ccccc3C2)n1 was read as E-sel TNF inh inactive, CYP2C9 activ inactive, CYP2C9 inh 89, CYP2C19 inhib 86, CYP2C19 activ inactive and cytoskel mod inactive.
CC(C)n1cc(-c2ccc(Cl)cc2)cc(C#N)c1=O was read as E-sel TNF inh inactive, CYP2C9 activ inactive, CYP2C9 inh inactive, CYP2C19 inhib inactive, CYP2C19 activ inactive and cytoskel mod inactive.
O=C(COC(=O)C1(c2ccc(F)cc2)CCCC1)NCc1ccc2c(c1)OCO2 was read as E-sel TNF inh inactive.
C=CCn1c(=O)/c(=C/c2ccc(F)cc2)s/c1=C(\C#N)c1nnc2n1CCCCC2 was read as E-sel TNF inh inactive, CYP2C9 activ inactive, CYP2C9 inh inactive, CYP2C19 inhib inactive, CYP2C19 activ inactive and cytoskel mod inactive.
CCCCCc1nc2c(C#N)c(-c3ccc(Cl)cc3)ccn2n1 was read as E-sel TNF inh inactive, CYP2C9 activ inactive, CYP2C9 inh 58, CYP2C19 inhib inactive, CYP2C19 activ inactive and cytoskel mod inactive.
For COc1ccc(/C=C2\C(=O)NCC(=O)N2Cc2ccccc2)cc1 the results were E-sel TNF inh inactive, CYP2C9 activ inactive, CYP2C9 inh 53, CYP2C19 inhib 65, CYP2C19 activ inactive and cytoskel mod inactive.
Screening O=S(=O)(NCc1ccccc1)c1ccc(S(=O)(=O)N(Cc2ccccn2)C2CCCC2)cc1 returned E-sel TNF inh inactive and cytoskel mod inactive.
`COc1ccccc1CNC(=O)COC(=O)CCC(=O)c1cccs1` gave E-sel TNF inh inactive.
